Experimental findings from article PMC12136788 are described below.

Sequences and labels used below:
T1: UNK ZnF1-3 (human, UniProt Q9C0B0 31-174)
T1 sequence: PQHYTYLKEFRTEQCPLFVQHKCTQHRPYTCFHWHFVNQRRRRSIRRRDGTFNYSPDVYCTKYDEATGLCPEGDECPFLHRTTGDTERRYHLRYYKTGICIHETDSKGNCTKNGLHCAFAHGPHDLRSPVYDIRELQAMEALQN

B1: chr21:34877999:34878000:-_ENSG00000159131_ENST00000381815|hu_hu|motif|central (ssRNA)
RNA: GGGAGUUCUACAGUCCGACGAUCGUCAAUUGCACUGUCAAAUUCUACACGAUUUUUAUACAGUUUAUGAUUAAUUACUCGGGUGGGAAUACCAGCUCUUUCCGCUUUAUCUAACCCAGCUACUGCGGCUUUGUUGGAGAUAACCAACAGAGGAUUGAGCAUCA
B2: 72560208_72560328_3170_3pUTR_ENSMUSG00000056429_ENSMUST00000070524|mouse|control|control (ssRNA)
RNA: GGGAGUUCUACAGUCCGACGAUCUCCUAAAAAUUAGCGGAGAGUAUACCUAGAUAAUUUCUUUAAAAAAAAAAAAGUGGACUUCUGUGAUGAUAAAAAUGUUUUUAGUUUAUAGUGUGGAGUUUUCAGAUGAUUAGAGAAAGUCAACAGAGGAUUGAGCAUCA
B3: chr1:60041781:60041782:+_ENSMUSG00000041040_ENSMUST00000036540|mus_hu|mus_mus_mus_hu_False|38_58 (ssRNA)
RNA: GGGAGUUCUACAGUCCGACGAUCAAGUUUACAAUAGUAAAGUAAAUGCAGUAGUGGCAAAUUUUCUUUUAUUUUCCUUCCUAAAAGAAAAUCUUUAGAUCUCAGUUCUAGUCUUGGACAUAGUGAAAGCUAUAAAUUCUGACUCAACAGAGGAUUGAGCAUCA
B4: chr4:109959894:109959895:-_ENSMUSG00000028546_ENSMUST00000106598|mus_mus|FALSE|FALSE (ssRNA)
RNA: GGGAGUUCUACAGUCCGACGAUCGCUUCGACUCUUCUCUUAAAAUUUGCAAAGGUUUCAGAAUAUACUUAAAAAUGACUACUAUUGUUUUAUAUAUAUAUAUAUUAAAGAUCCACAGACCACAGUGUGGAUGAUUGUAAAGUACAACAGAGGAUUGAGCAUCA
B5: chr4:109959894:109959895:-_ENSMUSG00000028546_ENSMUST00000106598|mus_mus|motif|central (ssRNA)
RNA: B4 RNA with U79G, A80G, U82G, A83G
B6: chr19:15271055:15271056:-_ENSG00000074181_ENST00000263388|hu_mus|motif|central (ssRNA)
RNA: GGGAGUUCUACAGUCCGACGAUCAUAUAUAUUUUGUAAAAAAUAAUAAUAAUAAUAAGUUUGUUUAAAUGAAUUUGUCUCGGUACAAAAUGUAAAAAAGAAAAAAAUAAUAACUCACUCUUGUCAGAGUGUGAGACAAUGAGACAACAGAGGAUUGAGCAUCA
B7: chr22:28376736:28376737:-_ENSG00000100154_ENST00000397906|hu_hu|FALSE|FALSE (ssRNA)
RNA: GGGAGUUCUACAGUCCGACGAUCAUUUUAGAAUUACCUAAAAGAUACUUACUUAUCUAAAUUCUCCAACUAAACUCAGUACUAAUACGACUUUCAGCAUUUCCUUUCUUUAUAAAAUAAAUUAAUGGUUACCCCUAACUAGAUCAACAGAGGAUUGAGCAUCA
B8: chr2:23028566:23028567:+_ENSMUSG00000026775_ENSMUST00000028117|mus_mus|FALSE|FALSE (ssRNA)
RNA: GGGAGUUCUACAGUCCGACGAUCGGUCUUCUGUGUAAGAGCUUGAGCUUUGAGAAAACCCUCUGCAAAACCAGUUUUAAAUGCAUCUUGGUGAGCUUCAGGUAUGUUUUUAGUUUUCAUAAGUUUGUCCAAACUCUCAAGAUCCAACAGAGGAUUGAGCAUCA
B9: chr2:179803060:179803061:+_ENSMUSG00000039086_ENSMUST00000041126|mus_mus|FALSE|FALSE (ssRNA)
RNA: GGGAGUUCUACAGUCCGACGAUCAUGUAAAAAAAAAAAAAAUCACCCAAUUCUCACUGUAUAAAACUUGUCCUUUUCAUUUGAAAGAACGUAAUAAAGUUAUUUGGAUUCAUUAAAAAUGCAGUGUGGAUUUCAGACUUCCCUCAACAGAGGAUUGAGCAUCA
B10: chr18:25531195:25531196:-_ENSG00000170558_ENST00000399380|hu_mus|motif|central (ssRNA)
RNA: GGGAGUUCUACAGUCCGACGAUCCUUUUUUUUUUUUUGUGUGUAAUUUUUUUGGUACAAAUUAUGUAAAACACUUGUGCGGAGAACUUUUACCCCUCCCCAAAACGAAACAAACAAAAAGAAAAUAAAAAAAUUUAAAAAAAACAACAGAGGAUUGAGCAUCA
B11: chr7:141450121:141450122:+_ENSG00000106028_ENST00000265304|hu_mus|hu_hu_hu_mus_True|8_98 (ssRNA)
RNA: GGGAGUUCUACAGUCCGACGAUCUCAUCCGUUCUAUUCCUUCUCUUUUGUCUGGUCACUCAGAAAUAUAAUGUUAUCAGCUAUGAUUGUUGUUGCUUGCCGCCUCACAUUGUUUUUAUCCAUGUACUCACCAUAGUCCACUUUCAACAGAGGAUUGAGCAUCA
B12: chr4:17845017:17845018:+_ENSG00000109805_ENST00000514176|hu_mus|hu_hu_hu_mus_False|48_108 (ssRNA)
RNA: GGGAGUUCUACAGUCCGACGAUCGCUUCCUAACUUAGUAUCUUCAUUAAGGAACUCUGCAAGGUUAAGUUUACUUUUCUGUAGCGCGCGGUUUUGGGCUCGUCUGGGUAAUCUCAUCUUCAUUUCUGAUGGUGGUUCAUGAUCCAACAGAGGAUUGAGCAUCA
B13: chr8:67197462:67197463:-_ENSMUSG00000031604_ENSMUST00000034015|mus_mus|FALSE|FALSE (ssRNA)
RNA: GGGAGUUCUACAGUCCGACGAUCUCCGAACUGACCAGUGUAUGUAAAAGGCUUAAAAGGCAACGUCAACUUCAGCCUCCUAUGGCAUGAAGUGGUGAGUUGUACAUUAAUACUUCCUCCAGUUCCCGAAACCUUUUGGUGAGGCAACAGAGGAUUGAGCAUCA
B14: chr5:150025729:150025730:+_ENSMUSG00000041264_ENSMUST00000121416|mus_mus|FALSE|FALSE (ssRNA)
RNA: GGGAGUUCUACAGUCCGACGAUCCACGAAGGCUCUCUUCUGAUCUUCUUUCCGAGGCUGAUUCUGUGCUGACCUGGCUGCUACUGUUUUAGAAGACGCUGUGGUUUCUCGUUUUCUCAAAUUAGAUGCCUGAGAUUUACCAGGCAACAGAGGAUUGAGCAUCA

Changes are numbered by the printed parent chain. Whole data set: some 24,000 sequences, median “enrichment r” near 0.99, cut for the highest 2% near 3.7. Only a selection was taken, and the highest values are over-represented in it overall.

This experiment has as its target T1, UNK ZnF1-3. As to the kind of experiment: nsRBNS (natural sequence RNA bind-n-seq); RBNS binding buffer (assumed for nsRBNS): 25 mM Tris pH 7.5, 150 mM KCl, 3 mM MgCl2, 0.01% Triton X-100, 500 ug/ml BSA, 20 U/ml SUPERase-In, 4 C; UNK is unkempt and MSI1 is Musashi-1; names of the RNAs are library labels; protein concentration not given here; high values mean tight binding.
The molecule B1 returned a binding signal of 0.651 enrichment R.

B2: the binding signal came to 8.87 enrichment R.

B3: the binding signal came to 0.462 enrichment R.

B4 showed a binding signal of 4.13 enrichment R.

With B5, the binding signal amounted to 3.36 enrichment R.

Regarding B6, the binding signal amounted to 11.3 enrichment R.

On to B7, for which the binding signal was found to be 1.4 enrichment R.

The molecule B8 gave a binding signal of 1.2 enrichment R.

On to B9, for which the binding signal was determined as 5.86 enrichment R.

For the molecule B10, the binding signal worked out at 3.31 enrichment R.

In turn, B11 had a binding signal of 0.398 enrichment R.

Regarding B12, the binding signal worked out at 0.472 enrichment R.

Take B13: the binding signal worked out at 0.838 enrichment R.

B14 had a binding signal of 0.579 enrichment R.
